From PubChem
Most compounds without a hit are left out; they make up all but 19% or so of the library.
DT40 TDP1 CPT: DT40-hTDP1 cell growth loss with CPT. chicken DT40 Tdp1-/-;hTDP1 cells + 20 nM CPT, ATP luminescence, 48 h. Potency, µM (highest dose often 46.2 µM), for the others: top-dose activity change, negative = growth inhibition, actives largely listed as inhibitors. hit rate 12% among 420,000. AID 686979; further: potency means the concentration at half of the fitted maximal effect; nearly all actives have a fitted effect of over 55% in size
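Chicken DT40 Tdp1-/- cells complemented with human TDP1, 400 cells/well, exposed to compounds plus 20 nM camptothecin for at least 48 h at 37 C; viability read as ATP content by CellTiter-Glo luminescence.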
ELG1 repair inh: inhibitors of ELG1-dependent DNA repair in HEK293T cells. hit rate 2.3% among 330,000. AID 504467. HEK293T ELG1-luciferase reporter, luminescence, 16 h; DNA damage induced by 5-fluorouridine. Potency, µM (top dose mostly 46.1 µM), inactives show at the highest dose activity change, negative = inhibition, usual class: inhibitors; further: potency means the concentration at half of the fitted maximal effect; nearly all actives have a fitted effect of over 55% in size
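Overnight (16 hr) co-exposure of 2,000 cells/well to 5-fluorouridine and compound at 37 °C preceded detection. Luciferase was quantified via ONE-Glo luminescence; loss of signal denotes inhibition.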
IL1B secr inh: blocks inflammasome-driven IL-1 beta release. THP-1 LPS/ATP IL-1B secretion, AlphaLISA, 16 h; stronger effect = lower value. activity change, % at 57.5 µM. hit rate 4.7% among 360,000. AID 743279; in the data active means activity change below about -50%; inconclusive means mostly about -30% to -49%
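Secreted IL-1B measured by AlphaLISA bead assay after 16 h compound exposure of THP-1 cells; compounds (final up to 57.5 uM) added 1 h before LPS (250 ng/mL) and ATP (1.25 mM) stimulation; lower signal means less secretion.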
HT1080 IDH1KD tx: toxicity to HT-1080 IDH1 knockdown cells (counter line) | AID 686971 | HT-1080 IDH1 knockdown viability, ATP luminescence, 48 h | Potency, µM (top dose mostly 46.1 µM), inactives show top-dose activity, negative = toxicity, actives largely listed as cytotoxic | hit rate 2% among 360,000;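 further: potency means the concentration at half of the fitted maximal effect; 0% = DMSO wells and -100% = cell-free medium wells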
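HT-1080-IDH1KD cells (IDH1 knocked down), 750/well in RPMI with 5% FBS, treated with compound 48 h at 37 degrees C. Viability by CellTiter-Glo luminescence, normalised to DMSO and no-cell wells; concentration-response curves classed.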
HT1080NT lethal: kills 2HG-producing HT-1080-NT fibrosarcoma cells. Potency, µM (doses to about 46.1 µM), for the others: at the top dose activity, negative = less viability, hits mostly cytotoxic. HT-1080-NT fibrosarcoma viability, CellTiter-Glo ATP luminescence, 48 h. hit rate 1.6% among 360,000;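 further: NT is the 2HG producing partner of a matched IDH1 knockdown line; potency means the concentration at half of the fitted maximal effect; 0% = DMSO-treated cells and -100% = media-only wells without cells; nearly all actives have a fitted effect of over 55% in size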
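Luminescent CellTiter-Glo readout after 48 hours of compound exposure at 37 degrees C defined viability of HT-1080-NT cells. Activity was normalized to DMSO wells and cell-free media wells; concentration-response curves were fitted and assigned curve classes.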
DT40 TDP1 no CPT: qHTS for Inhibitors of human tyrosyl-DNA phosphodiesterase 1 (TDP1): qHTS in cells in absence of CPT | hit rate 15% among 420,000 | Potency, µM (series often up to 46.2 µM), for the others: at the top dose activity change, negative = growth inhibition, hits mostly inhibitors | DT40 Tdp1-/- hTDP1 cells, no CPT, ATP luminescence, 48 h; further: potency means the concentration at half of the fitted maximal effect; nearly all actives have a fitted effect of over 55% in size
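Compound effects on proliferation are scored in DT40 Tdp1-/-;hTDP1 cells in the absence of CPT. ATP levels (CellTiter-Glo luminescence) are recorded after a ≥48 hr, 37 °C incubation.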
Numbers without * were called inactive; [ ] = another dose, or the depositor's remark. Unless noted, the call rests on the fitted dose curve; in most records, active means well fitted curve in the direction sought with a large enough effect; inconclusive means small, poorly fitted or top-dose-only effect, or another doubt; inactive means no such curve, though single readings can be large; an effect the other way counts as inactive or inconclusive. Unless noted, on the % scale 0 is the no-effect control and ±100 the full control effect.

`CC(C)C[C@H](NC(=O)c1[nH]cnc1C(=O)Nc1ccccc1)C(=O)OC(C)(C)C` gave DT40 TDP1 CPT 26µM*, ELG1 repair inh inconclusive, IL1B secr inh -11, HT1080 IDH1KD tx inconclusive, HT1080NT lethal inconclusive and DT40 TDP1 no CPT inconclusive.
For O=C1CCCN1c1ccc(S(=O)(=O)Oc2ccc(Cl)cc2)cc1[N+](=O)[O-] the results were DT40 TDP1 CPT 21µM*, ELG1 repair inh -11%, IL1B secr inh -6, HT1080 IDH1KD tx -15%, HT1080NT lethal -15% and DT40 TDP1 no CPT 21µM*.
CC/C(=N\Nc1ccccc1[N+](=O)[O-])c1ccc(O)cc1 was read as DT40 TDP1 CPT -20%, ELG1 repair inh -6%, IL1B secr inh -23, HT1080 IDH1KD tx 21µM*, HT1080NT lethal inconclusive and DT40 TDP1 no CPT -10%.
Screening Cc1nnc(NC(=O)CSc2cn(CCNC(=O)c3ccccc3)c3ccccc23)s1 returned DT40 TDP1 CPT -23%, ELG1 repair inh inconclusive, IL1B secr inh -11, HT1080 IDH1KD tx -1%, HT1080NT lethal 0% and DT40 TDP1 no CPT inconclusive.
`O=c1oc2cc(O)ccc2c2ccccc12` gave DT40 TDP1 CPT -6%, ELG1 repair inh inconclusive, IL1B secr inh -21, HT1080 IDH1KD tx 8%, HT1080NT lethal 1% and DT40 TDP1 no CPT -13%.
CSc1ccccc1NC(=O)c1ccccn1 was read as DT40 TDP1 CPT 1.3µM*, ELG1 repair inh inconclusive, IL1B secr inh -22, HT1080 IDH1KD tx 5%, HT1080NT lethal 5% and DT40 TDP1 no CPT 2.1µM*.
COc1ccc(C)cc1NC(=O)CNC(C)C(=O)Nc1ccc(C(C)=O)cc1 (stereo not given) was read as DT40 TDP1 CPT 0%, ELG1 repair inh inconclusive, IL1B secr inh 45, HT1080 IDH1KD tx -1%, HT1080NT lethal 6% and DT40 TDP1 no CPT 2%.
CCC(C)C(=O)Nc1nc(C)c(-c2csc(Nc3cc(OC)ccc3OC)n2)s1 (stereo not given) was read as DT40 TDP1 CPT 16µM*, ELG1 repair inh inconclusive, IL1B secr inh -16, HT1080 IDH1KD tx -13%, HT1080NT lethal -1% and DT40 TDP1 no CPT 15µM*.
CCc1ccc(NC(=O)CSc2ccc(-c3ccccn3)nn2)cc1 was read as DT40 TDP1 CPT inconclusive, ELG1 repair inh inconclusive, IL1B secr inh 265, HT1080 IDH1KD tx -28%, HT1080NT lethal inconclusive and DT40 TDP1 no CPT 23µM*.
For N/C(=N\OC(=O)C1CCCCC1)c1ccc(Br)cc1 the results were DT40 TDP1 CPT 10%, ELG1 repair inh inconclusive, IL1B secr inh -10, HT1080 IDH1KD tx 2%, HT1080NT lethal 7% and DT40 TDP1 no CPT 3%.
Screening Cc1ccc(S(=O)(=O)C[C@@H]2OC[C@H](CO)N2S(=O)(=O)c2ccc(C)cc2)cc1 returned DT40 TDP1 CPT -4%, IL1B secr inh 4, HT1080 IDH1KD tx 14%, HT1080NT lethal 14% and DT40 TDP1 no CPT -2%.
NCC(=O)Nc1ccc(Cl)cc1C(=O)c1ccc[nH]1 was read as DT40 TDP1 CPT 0.16µM*, ELG1 repair inh inconclusive, IL1B secr inh 5, HT1080 IDH1KD tx -26%, HT1080NT lethal -11% and DT40 TDP1 no CPT 0.12µM*.
`O=C(Cn1c(=O)n(CC2CCCO2)c(=O)c2ccccc21)Nc1ccc(F)cc1F` (stereo not given) gave DT40 TDP1 CPT -7% and DT40 TDP1 no CPT -18%.
For c1ccc(Cn2c(-c3ccco3)nc3nc4ccccc4nc32)cc1 the results were DT40 TDP1 CPT 13µM*, ELG1 repair inh inconclusive, IL1B secr inh -9, HT1080 IDH1KD tx inconclusive, HT1080NT lethal inconclusive and DT40 TDP1 no CPT inconclusive.
Screening CC(C)c1ccc(NC(=O)C2(C)Cc3c(-c4cccc(C(N)=O)c4)ccnc3O2)cc1 (stereo not given) returned DT40 TDP1 CPT inconclusive, IL1B secr inh -69*, HT1080 IDH1KD tx inconclusive, HT1080NT lethal inconclusive and DT40 TDP1 no CPT inconclusive.
Screening NC(=S)NS(=O)(=O)c1ccc(N)cc1 returned DT40 TDP1 CPT -4% and DT40 TDP1 no CPT -17%.
For C#CCOCCOCCOCCNc1nc(N2CCN(C(=O)CCCCCCCCCCNC(=O)Cn3cc(C[C@@H](C)O)nn3)CC2)nc(N2CCN(C(=O)CCCCCCCCCCNC(=O)[C@H](CCCN=C(N)N)n3cc(C[C@@H](C)CC)nn3)CC2)n1 the results were DT40 TDP1 CPT inconclusive, ELG1 repair inh -28%, IL1B secr inh -97*, HT1080 IDH1KD tx inconclusive, HT1080NT lethal inconclusive and DT40 TDP1 no CPT 16µM*.
COc1cccc(CNC(=O)c2c(C)nn(-c3ccccc3)c2C)c1 was read as DT40 TDP1 CPT 16%, ELG1 repair inh inconclusive, IL1B secr inh -1, HT1080 IDH1KD tx 11%, HT1080NT lethal 1% and DT40 TDP1 no CPT inconclusive.
For Nc1ccc2c(c1)C1(CCC2)NC(=O)NC1=O (stereo not given) the results were DT40 TDP1 CPT -6%, IL1B secr inh 0, HT1080 IDH1KD tx 9%, HT1080NT lethal 0% and DT40 TDP1 no CPT 0%.
C/C(N)=C(/C#N)C(=O)CSc1nc2ccccc2c(=O)n1CCCOC(C)C was read as DT40 TDP1 CPT inconclusive, ELG1 repair inh inconclusive, IL1B secr inh inconclusive, HT1080 IDH1KD tx 16%, HT1080NT lethal 1% and DT40 TDP1 no CPT 23µM*.
`CN1C(=O)c2ccccc2C1=O` gave DT40 TDP1 CPT inconclusive and DT40 TDP1 no CPT -24%[92.5 µM].
For COCCNc1nc(-c2c(C)noc2C)nc2ccccc12 the results were DT40 TDP1 CPT -22% and DT40 TDP1 no CPT -17%.
Screening Cc1nc(SCC(=O)N2CCNC2=O)c2ccccc2n1 returned DT40 TDP1 CPT inconclusive, ELG1 repair inh inconclusive, IL1B secr inh -96*, HT1080 IDH1KD tx inconclusive, HT1080NT lethal inconclusive and DT40 TDP1 no CPT inconclusive.
For COc1ccc(CCNC(=O)CSc2nnc(-c3ccccc3)o2)cc1OC the results were DT40 TDP1 CPT -17%, ELG1 repair inh -3%, IL1B secr inh -12, HT1080 IDH1KD tx 2%, HT1080NT lethal -7% and DT40 TDP1 no CPT -1%.
